Inconclusive results are not listed. Values without a mark were called inactive. The source made the active and inactive calls. Calls come from the whole dose curve; as a rule, active = well fitted cell-killing curve with a large enough effect; inconclusive = small, poorly fitted or top-dose-only effect; inactive = flat fitted curve, though single readings scatter.
Potency is the fitted concentration of half-maximal effect.

The first test is described as follows: Cell Viability - LYMP2-023 (AID 975).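 For activity change, negative = cytotoxicity: cellular ATP measured by luciferase luminescence as viability proxy; plate controls were DMSO only for no effect and 92 µM tetraoctylammonium bromide control for full effect.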 Note: nearly all actives have a fitted effect of over 55% in size. The conditions noted are these: LYMP2-023 lymphoblastoid cell viability; series mostly up to 92.2 µM; activity change, negative = cytotoxicity: at the top concentration. The method, boiled down: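 2500 cells/well, 5 hr 37 C; cpd 24 hr 37 C; CellTiter-Glo, 30 min RT; luminescence. qHTS conc-response, Hill fit -> AC50. Pos ctrl tetraoctylammonium bromide.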
With `Cc1cc(Nc2ccc(O)cc2)ccc1N`, the Potency is 50.1 µM (active).
`CN(C)c1ccc(C2(c3ccc(N(C)C)cc3)OC(=O)c3cc(N(C)C)ccc32)cc1`: the “activity change, negative = cytotoxicity” value was -6.92%.
For the compound `CO[C@H]1/C=C/O[C@@]2(C)Oc3c(C)c(O)c4c(O)c(c5c(c4c3C2=O)NC2(CCN(CC(C)C)CC2)N=5)=NC(=O)/C(C)=C\C=C\[C@H](C)[C@H](O)[C@@H](C)[C@@H](O)[C@@H](C)[C@H](OC(C)=O)[C@@H]1C`, the “activity change, negative = cytotoxicity” value was -27.5%.
In the case of `O=C(OCC(COC(=O)c1ccccc1)(COC(=O)c1ccccc1)COC(=O)c1ccccc1)c1ccccc1`, the “activity change, negative = cytotoxicity” value is 2.33%.
`CC(=O)Nc1ccc(C(=O)CCl)cc1`: the Potency was 7.94 µM (active).
As for `Nc1ccc2cc3ccccc3cc2c1`, the “activity change, negative = cytotoxicity” value is 0.913%.
In the case of `c1ccc2c(c1)-c1cccc3c1c-2cc1ccccc13`, the “activity change, negative = cytotoxicity” value was 2.66%.
As to `O=C=Nc1ccc(Cc2ccc(N=C=O)cc2)cc1`, the “activity change, negative = cytotoxicity” value was -4.66%.
Take `O=[N+]([O-])c1cc([N+](=O)[O-])c2ccc(S(=O)(=O)O)cc2c1O`: the “activity change, negative = cytotoxicity” value is 1.18%.
In the case of `Cc1cc(O)c(C(C)(C)C)cc1Sc1cc(C(C)(C)C)c(O)cc1C`, the Potency is 50.1 µM (active).
With `CCC(C)Nc1ccc(NC(C)CC)cc1` (stereo not given), the Potency is 6.31 µM (active).
Turning to `CNc1ccc(O)cc1`, the Potency was 7.94 µM (active).
Same read-out and setting: under `C=CC(=O)OCCOCCOC(=O)C=C` stands 25.1 µM (active).
As to `O=C1OC2(c3cc(Br)c(O)c(Br)c3Oc3c2cc(Br)c(O)c3Br)c2c(Cl)c(Cl)c(Cl)c(Cl)c21`, the “activity change, negative = cytotoxicity” value was -27.2%.
Still for that read-out and setting: under `c1ccc2c(c1)ccc1cc3c(ccc4ccccc43)cc12` stands -1.52%; under `C/C=C1\C(=O)C[C@H]2[C@@H]3CCC4=CC(=O)CC[C@]4(C)[C@H]3CC[C@]12C`, -18.7%; under `C=C(C)c1ccccc1`, -10.4%.
`O=C1OC(O)C(C(Cl)Cl)=C1Cl` (stereo not given): the Potency is 20 µM (active).

The nature of another test: Cell Viability - LYMP2-002 (AID 977).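 For activity change, negative = cytotoxic: plate controls were DMSO only for no effect and 92 µM tetraoctylammonium bromide for full effect.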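 Note: compound exposure lasted 24 h at 37 °C.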 The conditions noted are these: LYMP2-002 lymphoblastoid cell viability, qHTS; series mostly up to 92.2 µM; activity change, negative = cytotoxic: at the top concentration. The essentials:
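Human lymphoblastoid LYMP2-002 cells, 2500 per well, exposed to compounds for 24 h at 37 C in complete medium; viability read as intracellular ATP by CellTiter-Glo luminescence, AC50 from Hill fits.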
On the technique in general: In qHTS, concentration-response curves come from the screen itself.
Turning to `CN(C)c1ccc(C2(c3ccc(N(C)C)cc3)OC(=O)c3cc(N(C)C)ccc32)cc1`, the “activity change, negative = cytotoxic” value is -9.02%.
With `CO[C@H]1/C=C/O[C@@]2(C)Oc3c(C)c(O)c4c(O)c(c5c(c4c3C2=O)NC2(CCN(CC(C)C)CC2)N=5)=NC(=O)/C(C)=C\C=C\[C@H](C)[C@H](O)[C@@H](C)[C@@H](O)[C@@H](C)[C@H](OC(C)=O)[C@@H]1C`, the “activity change, negative = cytotoxic” value was -39.2%.
Regarding `O=C(OCC(COC(=O)c1ccccc1)(COC(=O)c1ccccc1)COC(=O)c1ccccc1)c1ccccc1`, the “activity change, negative = cytotoxic” value is 16.8%.
As to `CC(=O)Nc1ccc(C(=O)CCl)cc1`, the Potency was 7.94 µM (active).
Turning to `Nc1ccc2cc3ccccc3cc2c1`, the “activity change, negative = cytotoxic” value is -8.52%.
`c1ccc2c(c1)-c1cccc3c1c-2cc1ccccc13`: the “activity change, negative = cytotoxic” value was 12.8%.
The same measure, in the same setting: under `O=C=Nc1ccc(Cc2ccc(N=C=O)cc2)cc1` stands -20.3%; under `O=[N+]([O-])c1cc([N+](=O)[O-])c2ccc(S(=O)(=O)O)cc2c1O`, -2.89%.
For `Cc1cc(O)c(C(C)(C)C)cc1Sc1cc(C(C)(C)C)c(O)cc1C`, the Potency is 31.6 µM (active).
On to `CCC(C)Nc1ccc(NC(C)CC)cc1` (stereo not given), for which the Potency is 3.98 µM (active).
Take `CNc1ccc(O)cc1`: the Potency is 10 µM (active).
Regarding `C=CC(=O)OCCOCCOC(=O)C=C`, the Potency was 25.1 µM (active).
Regarding `c1ccc2c(c1)ccc1cc3c(ccc4ccccc43)cc12`, the “activity change, negative = cytotoxic” value was -12.7%.
In the case of `C/C=C1\C(=O)C[C@H]2[C@@H]3CCC4=CC(=O)CC[C@]4(C)[C@H]3CC[C@]12C`, the “activity change, negative = cytotoxic” value is -23.8%.
Same read-out and setting: the result for `C=C(C)c1ccccc1` reads -2.37%.
As to `O=C1OC(O)C(C(Cl)Cl)=C1Cl` (stereo not given), the Potency is 25.1 µM (active).

Another test in a line: Cell Viability - LYMP2-006 (AID 978). For activity change, negative = cytotoxicity: % is set by controls: 0 for no effect and ±100 for the full control effect. Note: nearly all actives have a fitted effect of over 60% in size. Conditions: LYMP2-006 lymphoblastoid cell viability, qHTS; series mostly up to 92.2 µM; activity change, negative = cytotoxicity: at the top concentration. The method, boiled down: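 Concentration-dependent loss of intracellular ATP in a human lymphoblastoid line after 24 hr treatment at 37 C was measured by CellTiter-Glo luminescence, with AC50 values obtained from standard Hill-equation modelling.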
Turning to `Cc1cc(Nc2ccc(O)cc2)ccc1N`, the Potency was 50.1 µM (active).
For `CN(C)c1ccc(C2(c3ccc(N(C)C)cc3)OC(=O)c3cc(N(C)C)ccc32)cc1`, the “activity change, negative = cytotoxicity” value is -6.33%.
Regarding `O=C(OCC(COC(=O)c1ccccc1)(COC(=O)c1ccccc1)COC(=O)c1ccccc1)c1ccccc1`, the “activity change, negative = cytotoxicity” value is -0.428%.
Take `CC(=O)Nc1ccc(C(=O)CCl)cc1`: the Potency was 10 µM (active).
As to `Nc1ccc2cc3ccccc3cc2c1`, the “activity change, negative = cytotoxicity” value was -2.96%.
The same measure, in the same setting: under `c1ccc2c(c1)-c1cccc3c1c-2cc1ccccc13` stands -10.3%; under `O=C=Nc1ccc(Cc2ccc(N=C=O)cc2)cc1`, 11.5%.
For the compound `O=[N+]([O-])c1cc([N+](=O)[O-])c2ccc(S(=O)(=O)O)cc2c1O`, the “activity change, negative = cytotoxicity” value is 0.191%.
As to `Cc1cc(O)c(C(C)(C)C)cc1Sc1cc(C(C)(C)C)c(O)cc1C`, the Potency is 31.6 µM (active).
With `CCC(C)Nc1ccc(NC(C)CC)cc1` (stereo not given), the Potency is 5.01 µM (active).
For the compound `CNc1ccc(O)cc1`, the Potency is 12.6 µM (active).
For the compound `C=CC(=O)OCCOCCOC(=O)C=C`, the Potency is 25.1 µM (active).
Consider `O=C1OC2(c3cc(Br)c(O)c(Br)c3Oc3c2cc(Br)c(O)c3Br)c2c(Cl)c(Cl)c(Cl)c(Cl)c21`, for which the “activity change, negative = cytotoxicity” value is -27.1%.
For `Oc1ccc2cc(SSc3ccc4cc(O)ccc4c3)ccc2c1`, the Potency was 50.1 µM (active).
As for `c1ccc2c(c1)ccc1cc3c(ccc4ccccc43)cc12`, the “activity change, negative = cytotoxicity” value was -0.156%.
Take `C=C(C)c1ccccc1`: the “activity change, negative = cytotoxicity” value is -5.37%.
Turning to `O=C1OC(O)C(C(Cl)Cl)=C1Cl` (stereo not given), the Potency is 25.1 µM (active).

A further test is described as follows: Cell Viability - LYMP2-007 (AID 979).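 For activity change, negative = cytotoxicity: 0% = DMSO only and the negative end = 92 µM tetraoctylammonium bromide.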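 Note: cells exposed to compound for 24 h before reading; nearly all actives have a fitted effect of over 60% in size.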 The conditions noted are these: LYMP2-007 lymphoblastoid cell viability; series mostly up to 92.2 µM; activity change, negative = cytotoxicity: at the top concentration. The essentials:
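Luminescent ATP signal (CellTiter-Glo) serves as the viability read-out after 24 hr compound treatment of lymphoblastoid cells in complete medium at 37 C. Concentration-response data were fitted to the Hill equation to give AC50 values.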
In the case of `Cc1cc(Nc2ccc(O)cc2)ccc1N`, the Potency is 31.6 µM (active).
As for `CN(C)c1ccc(C2(c3ccc(N(C)C)cc3)OC(=O)c3cc(N(C)C)ccc32)cc1`, the “activity change, negative = cytotoxicity” value is 5.13%.
Same read-out and setting: under `CO[C@H]1/C=C/O[C@@]2(C)Oc3c(C)c(O)c4c(O)c(c5c(c4c3C2=O)NC2(CCN(CC(C)C)CC2)N=5)=NC(=O)/C(C)=C\C=C\[C@H](C)[C@H](O)[C@@H](C)[C@@H](O)[C@@H](C)[C@H](OC(C)=O)[C@@H]1C` stands -20%.
`O=C(OCC(COC(=O)c1ccccc1)(COC(=O)c1ccccc1)COC(=O)c1ccccc1)c1ccccc1`: the “activity change, negative = cytotoxicity” value was -2.06%.
With `CC(=O)Nc1ccc(C(=O)CCl)cc1`, the Potency was 6.31 µM (active).
With `Nc1ccc2cc3ccccc3cc2c1`, the “activity change, negative = cytotoxicity” value is 0.852%.
`c1ccc2c(c1)-c1cccc3c1c-2cc1ccccc13`: the “activity change, negative = cytotoxicity” value was -8.37%.
Turning to `O=C=Nc1ccc(Cc2ccc(N=C=O)cc2)cc1`, the “activity change, negative = cytotoxicity” value is -0.915%.
Consider `O=[N+]([O-])c1cc([N+](=O)[O-])c2ccc(S(=O)(=O)O)cc2c1O`, for which the “activity change, negative = cytotoxicity” value was -0.818%.
In the case of `Cc1cc(O)c(C(C)(C)C)cc1Sc1cc(C(C)(C)C)c(O)cc1C`, the Potency is 31.6 µM (active).
Turning to `CCC(C)Nc1ccc(NC(C)CC)cc1` (stereo not given), the Potency is 5.01 µM (active).
Same read-out and setting: the result for `CNc1ccc(O)cc1` reads 6.31 µM (active); that for `C=CC(=O)OCCOCCOC(=O)C=C`, 25.1 µM (active).
Take `O=C1OC2(c3cc(Br)c(O)c(Br)c3Oc3c2cc(Br)c(O)c3Br)c2c(Cl)c(Cl)c(Cl)c(Cl)c21`: the “activity change, negative = cytotoxicity” value is -24.9%.
As to `Oc1ccc2cc(SSc3ccc4cc(O)ccc4c3)ccc2c1`, the Potency is 39.8 µM (active).
Regarding `c1ccc2c(c1)ccc1cc3c(ccc4ccccc43)cc12`, the “activity change, negative = cytotoxicity” value was -22.7%.
Regarding `C/C=C1\C(=O)C[C@H]2[C@@H]3CCC4=CC(=O)CC[C@]4(C)[C@H]3CC[C@]12C`, the “activity change, negative = cytotoxicity” value was -29.9%.
Same read-out and setting: under `C=C(C)c1ccccc1` stands 4.4%.
`O=C1OC(O)C(C(Cl)Cl)=C1Cl` (stereo not given): the Potency was 25.1 µM (active).

These data come from PubChem BioAssay (NCATS).
